# MsrA inh: inhibitors of bovine MsrA; purified bovine MsrA, absorbance read-out; inhibition, % at 15.5 µM; 360,000 compounds, 0.75% hits; AID 651718; in the data active = inhibition above about 4.5%;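 also: 0% = vehicle wells with enzyme and 100% = reference inhibitor wells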
# SMARCA2 activ: SMARCA2 function activation, primary screen | MG213 cells, MMTV-luciferase reporter, dexamethasone, overnight | activation, % at 9.1 µM | 370,000 compounds, 1% hits | AID 652017; in the data active = activation above about 7.8%;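 also: 0% = vehicle wells and 100% = reference activator wells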
# ABCB6 inh MLPCN: inhibitors of human ABC transporter ABCB6; Q9NP58; K562-ABCB6 porphyrin accumulation, flow cytometry, 1 h; active compounds read low; fluorescence ratio to DMSO, % at 10 µM; 360,000 compounds, 0.19% hits; AID 602162;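 active = fluorescence ratio to DMSO below 75%, the collection mean minus 3 SD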;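 also: signal is porphyrin accumulated inside mitochondria; 100% equals median channel fluorescence of DMSO control wells; lower ratio means ABCB6 inhibition with less porphyrin fluorescence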
# Target sequence (Q9NP58 whole entry, looked up): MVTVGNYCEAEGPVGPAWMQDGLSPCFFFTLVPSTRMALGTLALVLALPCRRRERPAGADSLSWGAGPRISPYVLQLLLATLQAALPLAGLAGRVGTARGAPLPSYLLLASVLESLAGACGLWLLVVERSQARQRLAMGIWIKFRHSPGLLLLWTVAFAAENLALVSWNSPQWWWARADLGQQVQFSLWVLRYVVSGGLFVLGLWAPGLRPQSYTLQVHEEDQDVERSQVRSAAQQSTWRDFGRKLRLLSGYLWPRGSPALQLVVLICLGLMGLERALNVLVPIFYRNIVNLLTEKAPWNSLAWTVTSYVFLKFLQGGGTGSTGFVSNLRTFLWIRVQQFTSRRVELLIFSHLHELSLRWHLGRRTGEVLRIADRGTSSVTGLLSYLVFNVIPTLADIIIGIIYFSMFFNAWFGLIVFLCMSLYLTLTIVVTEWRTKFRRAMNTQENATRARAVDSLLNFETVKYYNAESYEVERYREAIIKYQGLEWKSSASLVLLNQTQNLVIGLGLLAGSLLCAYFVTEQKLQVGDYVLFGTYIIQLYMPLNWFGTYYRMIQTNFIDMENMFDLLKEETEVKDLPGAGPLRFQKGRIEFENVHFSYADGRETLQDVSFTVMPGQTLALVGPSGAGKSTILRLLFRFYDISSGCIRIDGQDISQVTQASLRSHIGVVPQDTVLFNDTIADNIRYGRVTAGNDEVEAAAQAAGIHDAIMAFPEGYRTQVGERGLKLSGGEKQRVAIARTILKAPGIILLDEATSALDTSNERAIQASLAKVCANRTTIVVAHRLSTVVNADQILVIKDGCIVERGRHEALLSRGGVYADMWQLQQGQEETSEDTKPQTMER
# MsrA act: activators of bovine methionine sulfoxide reductase A | purified bovine MsrA, absorbance read-out | activation, % at 10.6 µM | 360,000 compounds, 0.3% hits; in the data active = activation above about 7.5%;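 also: 0% = vehicle and 100% = reference activator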
# SMARCA2 act conf: confirmation of SMARCA2 (BRM) function activators | MG213 cells, MMTV-luciferase with dexamethasone, luminescence, overnight; MG213 cells expressing E1A, Rb sequestered; DMSO wells 0%, reference activator 100% | shares compounds with SMARCA2 activ | AID 652260 | activation, % at 9.1 µM | 3,500 compounds, 30% hits;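 active = activation above its plate's cutoff, the mean activation of tested wells plus 3 SD, cut at about 7.9% in these data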
# VP16 Luc act: activates GAL4-VP16 luciferase, flagging SMARCA2 activator hits. HEK293 GAL4-VP16 pG5luc reporter, luciferase luminescence; scaled: DMSO wells 0%, SAHA wells 100%. shares compounds with SMARCA2 activ. activation, % at 9.1 µM. 3,500 compounds, 41% hits. AID 686939;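 active = activation above the solvent-only control well mean plus 3 SD, averaged across control plates, cut at about 5.2% in these data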
# * hit, by the source's call; . = not tested or not shown. An excerpt weighted towards active compounds, which were near 2.1% of everything screened.
SMILES,MsrA inh,SMARCA2 activ,ABCB6 inh MLPCN,MsrA act,SMARCA2 act conf,VP16 Luc act
O=C(N/N=C/CCc1ccccc1)c1ccc(CN2c3cccc4cccc(c34)S2(=O)=O)cc1,1,-7,102,-8,.,.
O=c1c2c(-c3cccs3)csc2ncn1-n1cccc1,1,-2,100,-2,.,.
CCOc1cc2c(C)cc(=O)oc2cc1Cl,1,9.9*,98,-3,-1,-2
Cc1ccc(-c2noc(CSc3ccccc3)n2)cc1,0,9.3*,93,-5,3,8.2*
O=C(CCc1ccccc1)Nc1ccccc1[N+](=O)[O-],1,8.2*,102,-3,15*,5.3*
COc1cc(OC)c(-c2nn3c(C4CCCCC4)nnc3s2)cc1OC,1,8.3*,98,-2,0,2
Cc1ccc(/C=N/NC(=O)c2ccco2)cc1,0,8.8*,95,-4,6,11*
Cc1cc(NC(=O)CSCC(=O)OCC(=O)c2ccc(Br)cc2)no1,1,-6,99,-1,.,.
C#CCNC(=O)C[C@@H]1C[C@@]2(C(=O)OC)CCCCC=C2N(Cc2ccc(Cl)cc2Cl)C1=O,-1,-4,95,-2,.,.
Cc1ccc(C=C2C=C(c3ccccc3)OC2=O)cc1,0,8.6*,101,-2,0,6.1*
Cc1ccc(OCC(=O)Nc2cccc(C)n2)c(C)c1,0,11*,89,-1,3,12*
CCN(CC)CCNc1nc(SC)nc2sc3c(c12)CCN(C)C3,1,9.2*,111,-2,8,0
CC(=O)NC(=S)Nc1ccc(-c2nc3ccc(C)cc3s2)cc1,1,18*,108,-3,5,9.2*
CC(=O)c1ccc(NC(=O)c2ccn[nH]2)cc1,-1,8.2*,96,-1,8.0*,8.0*
COc1ccc(S[C@]2(C(=O)N3CCN(C(C)=O)CC3)CC(=O)N(C(=O)c3ccccc3)[C@@H]2c2ccc(OC)cc2)cc1,.,-2,.,.,.,.
OC(c1ccc(F)c(F)c1)c1nc(-c2cccc(F)c2)cs1 (stereo not drawn),-1,-1,91,-2,.,.
O=C1CCC/C(=N/NC(=O)C2CCN(S(=O)(=O)c3cccs3)CC2)C1,-1,8.7*,97,-1,2,0
CN1[C@H](Cc2ccccc2)COc2cccc(N3CCCC3)c2S1(=O)=O,.,1,.,.,.,.
CCNC(=S)NNC(=O)CSc1nc2ccccc2c(=O)n1-c1ccc(Cl)cc1,.,-5,.,.,.,.
CSc1ccc(C(O)c2ncc(-c3cccc(F)c3)[nH]2)cc1 (stereo not drawn),-2,2,96,-6,.,.
COc1ccc(-c2cc(C#N)nc(Cl)n2)cc1,5.1*,21*,107,1,41*,2
c1cncc(-c2nc3cc4ccccc4cc3[nH]2)c1,2,8.4*,97,-6,13*,17*
Cc1ccccc1-c1nnc(SCc2ccccc2)o1,0,13*,98,2,7,5
COc1cc(OC)cc(C(=O)N[C@H](C(=O)NC23CC4CC(CC(C4)C2)C3)C(C)C)c1,0,9.9*,95,0,1,0
Cc1ccc(Nc2nc(N)nc(CC#N)n2)cc1,0,12*,96,-4,8,6.6*
SMILES,MsrA inh,SMARCA2 activ,ABCB6 inh MLPCN,MsrA act,SMARCA2 act conf,VP16 Luc act
Cc1nonc1C(=O)N/N=C/c1ccncc1,0,-2,96,-4,.,.
CC(C)=CCC/C(C)=C/CN1CC(=O)N2[C@H](C[C@@]3(n4ccc5ccccc54)c4ccccc4N(S(=O)(=O)c4ccccc4)[C@@H]23)C1=O,.,1,.,.,.,.
COc1ccccc1C(CC(=O)O)NS(=O)(=O)c1ccc2c(c1)N(C(C)=O)CC(C)O2 (stereo not drawn),0,10*,97,-1,-5,-2
Cc1oncc1C(=O)Nc1cccc2ccccc12,1,-2,101,-11,.,.
CC(=O)c1c(C)oc2c1C(=O)c1ccccc1C2=O,0,-2,105,2,.,.
Cc1ccc(NC(=O)CNC(=O)c2ccc(C)s2)nc1,1,-1,101,0,.,.
O=c1[nH]c(/C=C/c2ccccc2Cl)c([N+](=O)[O-])c(=O)[nH]1,3,1,96,-3,.,.
ClCCn1cnc2c(SCc3ccccc3)ncnc21,0,8.0*,102,-3,4,5.2*
O=C(Nc1nnc(SCc2ccccc2)s1)c1cccs1,-1,-2,92,-3,.,.
CCC(=O)N(c1ccccc1)C1CCN(C(=O)C(Cc2ccccc2)NC(C)=O)CC1 (stereo not drawn),.,-3,.,.,.,.
COc1ccc(-c2c(C#N)c(N)n(N)c(=O)c2C#N)cc1Cl,4,-1,92,0,.,.
O=c1cc(CSc2nnc(NC3CCCCC3)s2)nc2sccn12,2,-4,102,-8,.,.
COc1ccc(CN(C)C(=O)c2ccc3c(=O)n4c(nc3c2)CCC4)cc1,0,8.2*,102,-6,-3,0
CN1CCN(C(=O)CCN2C(=O)/C(=C\c3ccccc3F)SC2=S)CC1,1,3,102,-1,.,.
c1ccc(CSCc2cn3ccccc3n2)cc1,0,8.8*,100,2,7,7.5*
Cc1ccc2[nH]c(=O)c(COC(=O)c3cccs3)cc2c1,0,8.6*,96,-1,-2,-1
CCC(C)NC(=O)CSc1nc2c(sc(=S)n2-c2cc(Cl)ccc2OC)c(=O)[nH]1 (stereo not drawn),2,0,105,0,.,.
O=C(O)c1ccc(N/N=C/c2cc3cc4c(cc3nc2Cl)OCCO4)cc1,4,8.4*,102,-9,8,11*
Cn1/c(=N/NC(=O)c2ccccc2F)sc2ccccc21,0,8.0*,102,-9,2,8.2*
COCCCNC(=O)C[C@H]1C[C@H](C(=O)N2CCOCC2)[C@@]2(CCC3CCCC3)c3[nH]c4ccc(Cl)cc4c3CCN2C1=O,0,10*,107,-1,2,1
COC(=O)[C@H](C(C)C)N1CCc2nnn(Cc3ccccc3)c2-c2cc(F)ccc2S1(=O)=O,.,0,.,.,.,.
COc1ccc2nc3ccccc3[n+]([O-])c2c1,0,8.4*,96,4,6,6.2*
CCc1ccc(C(=O)Cn2ncc(Cl)c(Cl)c2=O)cc1,0,17*,105,-7,-16,4
COc1ccc(C(=O)NC2CCCCC2)cc1S(=O)(=O)N1CCOCC1,1,15*,89,-2,-2,-1
Cc1ccnc(NC(=O)Cc2ccc(-c3ccccc3)cc2)c1,0,42*,92,-3,37*,9.1*
O=S(=O)(c1cc(Cl)cc(Cl)c1O)N1CCC2(CC1)OCCO2,1,0,97,-9,.,.
CCCc1cc2c(=O)c(-c3ccccn3)coc2cc1OC,0,11*,91,-3,18*,6.2*

# Compound activity from PubChem.
